The source of these data is PubChem BioAssay AID2314 (National Center for Advancing Translational Sciences (NCATS), 2010).

Several values for one entry are separate records, joined by “and”; a condition that tells them apart may be missing. Equal values may be shown once. Out of some 300,000 compounds screened, about 37,000 (12%) were called active. This excerpt belongs to a sample that is enriched for actives. Values without a mark were called inactive. Cut-off read from the data, not from the text of the source: active = max response mostly above about 13% (no sharp cut-off); inactive = mostly below about 14%.

This assay can be described thus: Cycloheximide Counterscreen for Small Molecule Inhibitors of Shiga Toxin. Note: read at 38.3 µM for the half of the compounds with a filed dose; 0% is about no effect. The note with it: cell reporter, cycloheximide protein synthesis inhibition counterscreen; active compounds read high. For orientation: A counterscreen serves to expose hits that act by an unwanted route or on another target.
With `O=C(O)c1ccccc1-c1ccccc1C(=O)NCCc1ccccc1`, the max response was 0.507%.
In the case of `CN(C)S(=O)(=O)N1CCC(Oc2cccc(C(=O)NCCCC3CCCC3)c2)CC1`, the max response was 52.4% (active).
With `Cc1ccccc1Cn1c2ccccc2c2cnn(CC(=O)NCc3ccco3)c(=O)c21`, the max response is 1.52%.
The same measure for `O=C(CO/N=C/c1ccc(OC(F)F)cc1)NCc1ccc(F)cc1`: -1.6%.
The same measure for `O=[N+]([O-])c1cc(S(=O)(=O)CCCN2CCOCC2)ccc1F`: -6.03%; for `Cc1ccsc1/C=N/NC(=O)Cc1cc(=O)[nH][nH]1`: 4.08%; for `Cc1ccc2sc(N(CCN(C)C)C(=O)/C=C/c3cccs3)nc2c1C`: -8.25%.
Take `COc1ccc(/C=C/C(=O)Nc2ccc3c(c2)OCCO3)cc1OC`: the max response is 34.3% (active).
`Cc1ccc2c(=O)oc(N(C)C)nc2c1`: the max response was -3.11%.
Regarding `CCOc1ccc(NC(=O)c2ccccc2NS(C)(=O)=O)cc1`, the max response was 15.1% (active).
The same measure for `C=CCN1C(=O)NC(=O)/C(=C/c2ccc(OCC(=O)Nc3ccc(C)cc3)cc2)C1=O`: 14.5% (active); for `Cc1nn(Cc2ccc(Cl)cc2)c(Cl)c1/C=N/NC(=O)c1cccnc1`: -2.03%; for `CCOC(=O)c1ccc(NC(=O)CCn2c(=O)oc3ccccc32)cc1`: 9.25%.
`Cc1ccc(O)c(NC(=O)COc2cc(C)ccc2C)c1`: the max response was 28.6% (active).
The same measure for `CCc1ccc(/C=N/NC(=O)c2nnn(-c3nonc3N)c2CN2CCc3ccccc32)cc1`: 1.36%; for `FC(F)(F)Oc1ccc(NC(=S)NCc2ccccc2)cc1`: 1.72%; for `O=C(COc1ccccc1)NCCc1nc2ccccc2[nH]1`: -4.17%.
Consider `Cc1cccc(C(=O)Nc2nnc(S(=O)(=O)N3CCCCCC3)s2)c1`, for which the max response was -1.9%.
The same measure for `CCCC1=Nc2cc(C(=O)NCc3ccco3)ccc2Sc2ccccc21`: 12.1%; for `CC(Sc1nc2c([nH]c3ccccc32)c(=O)n1C)c1ccccc1` (stereo not given): -7.36%.
Then `Cc1ccc(NC(=S)Nc2ccc(F)cc2)cc1`, with 8.11% (active); and `Cc1cc(C(F)F)nn1CC(=O)NC1CCCCCC1`, with 6.8%; and `CCO[C@@H]1OC(C(N)=O)=C[C@H](c2ccc(Br)cc2)[C@H]1CCCO`, with -0.863%.
The same measure for `O=C(NCc1nnc(SCC(=O)N2CCCCCC2)o1)c1ccc(F)cc1`: -0.334%; for `Cn1c(Nc2cccc(Cl)c2)nc2ccccc21`: 33.5% (active); for `Cc1cc(NC(=O)CSc2nnc(-c3ccc(Cl)s3)o2)no1`: 5.82%.
Regarding `NC(=O)c1c(NC(=O)CSc2nnc(-c3ccco3)n2N)sc2c1CCCC2`, the max response is 5.01%.
On to `CC1(C)Cc2c(sc(NC(=O)C(=O)N3CCOCC3)c2C#N)CO1`, for which the max response was -9.16%.
The same measure for `CCOC(=O)c1ccccc1C(=O)N1CCOCCOCCOCC1`: -3.37%.
With `COc1cnc(-c2ccccn2)nc1Oc1ccc(C(C)(C)C)cc1`, the max response was 4.47%.
For `C=CC(COCc1ccccc1)N(Cc1ccccc1)S(=O)(=O)c1ccccc1Br` (stereo not given), the max response is -2.35% and 5.45%.
The same measure for `COc1ccccc1N1CCN(C(=O)CSc2nnc(-c3ccoc3C)o2)CC1`: -1.64%; for `NC(=O)c1ccc(NC(=O)COC(=O)c2c3c(nc4ccccc24)/C(=C\c2ccc4c(c2)OCO4)CCC3)cc1`: 38.8% (active).
The same measure for `CCO[C@@H]1OC(C(=O)NC2CC2)=C[C@H](C)[C@H]1CCCO`: -1.17%; for `Cc1ccc(C(=O)O/N=C(\N)c2ccccn2)cc1Cl`: 13.6%; for `Nc1ccc(-c2sc(N)nc2-c2ccccc2)cc1`: 1.13%.
With `CC(NC(=O)C(=O)Nc1nccs1)c1ccccc1` (stereo not given), the max response was -0.875%.
For the molecule `CCCOc1ccc(Cc2c(O)nc(SC)[nH]c2=O)cc1C`, the max response was 1.31%.
Then `CCOCCCNC(=O)c1ccc(CS(=O)(=O)c2cccc(C(F)(F)F)c2)o1`, with -3%; and `CCOc1cccc(NC(=O)CC#N)c1`, with -0.681%; and `CCN(CC)C(=O)N1CCN(C(=O)c2ccc(C)cn2)CC1`, with 27.2% (active).
For `CN(CC1CCCO1)S(=O)(=O)c1ccc(C(=O)Nc2ccc(F)cc2)cc1` (stereo not given), the max response was 3.84%.
For the molecule `Cc1c(C(=O)N2CC(C)OC(C)C2)sc2nc(-c3ccccc3)cn12` (stereo not given), the max response was 26.8% (active).
As for `COc1ccc(CN2CCN(Cc3ccc(OC)c(OC)c3OC)CC2)cc1`, the max response is -4.12%.
Then `CN(C(=O)COc1ncnc2c1cnn2-c1ccccc1)C1CCCCC1`, with 2.25%; and `COc1ccc(-c2nc3c(s2)CCc2onc(-c4ccc(OC)cc4)c2-3)cc1`, with -2.4%.
Then `CCCc1nn2c(=O)cc(CSCC(=O)Nc3cccc(C)c3)nc2s1`, with -2.96%; and `CC1=Nn2c(nnc2-c2ccccc2)SC1`, with 1.95%.
Regarding `Cc1ccc(C)c(NS(=O)(=O)c2c(C)[nH]c(C)c2C(=O)N2CCCCC2)c1`, the max response is -4.94%.
On to `Cc1ccc(NC(=O)c2ccc(S(=O)(=O)NCC3CCCO3)cc2)cc1C` (stereo not given), for which the max response was 9.52%.
For the molecule `OCCNCCOc1ccc(Cl)c(Cl)c1`, the max response was -2.06%.
`O=C(Cc1ccc(S(=O)(=O)N2CCOCC2)s1)NCCC(c1ccccc1)c1ccccc1`: the max response was -2.5%.
The same measure for `CN1C2CCC1CC(NC(=O)c1ccc([N+](=O)[O-])cc1)C2` (stereo not given): -3.99%; for `COc1ccc2oc(=O)c(C(=O)N3CCCc4ccccc43)cc2c1`: 0.681%.
Take `C/C(CC1CC(C)(C)OC1=O)=N/Nc1nc(-c2ccccc2)cs1` (stereo not given): the max response was 24.7% (active).
`Cc1cccc(NC(=O)Cc2ccc(Br)cc2)n1`: the max response is 33.4% (active).
As to `CC[n+]1c(C)n(-c2ccccc2)c2ccc(NC(C)=O)cc21`, the max response is 8.88%.
Then `COc1ccc(/C=C(/NC(=O)c2ccco2)C(=O)Nc2ccc(C(C)=O)cc2)cc1`, with 2.87%.
The same measure for `COc1ccc(-c2csc(Cc3nc(O)cs3)n2)cc1`: 37.4% (active); for `O=C(NC(=O)c1ccccc1N1CCCCC1)Nc1ccc(Br)cc1`: -3.48%; for `CCCCCCCCCOC1OC(CO)C(O)C(O)C1NC(C)=O` (stereo not given): 2.49%.
Consider `CCOc1ccc(C(=O)Nc2nccs2)cc1[N+](=O)[O-]`, for which the max response is 28.1% (active).
As for `COC(=O)c1ccc(C23CC4(C2)[C@H](CN(Cc2cccnc2)[C@@H]4c2ccccc2)C3c2ccc(Cl)nc2)cc1` (stereo not given in full), the max response is -2.32%.
For `CCN(CC)S(=O)(=O)c1ccc(N2CCOCC2)c(NC(=O)C2COc3ccccc3O2)c1` (stereo not given), the max response was 4.39%.
On to `C=CCn1c(CSc2nc3ccccc3s2)nnc1SCC(=O)NCc1ccco1`, for which the max response is 0.347%.
The same measure for `O=c1cc(-c2ccccc2)[nH]c2cc(F)ccc12`: -3.07%; for `COC(=O)N/N=C/c1ccc(-c2ccc(Cl)c(Cl)c2)o1`: 51.5% (active); for `O=C(O)c1cc(S(=O)(=O)NC2CCCc3ccccc32)ccc1O` (stereo not given): 1.09%.
Then `O=C(Nc1ccccc1C(=O)NCC1CCCO1)c1ccccc1F` (stereo not given), with 14.1%; and `COc1cccc(OCc2nnc3n2N=C(c2ccccc2)C(CC(=O)O)S3)c1` (stereo not given), with 9.69%; and `Cc1cc(S(=O)(=O)Nc2ccc(C(=O)NCC(c3ccco3)N3CCCC3)cc2)ccc1F` (stereo not given), with 0.909%.
Then `CC[C@H](C)[C@H](NC(=O)[C@H](CCCNC(=N)N)NC(=O)[C@H](CCCNC(=N)N)NC(=O)[C@H](CC(C)C)NC(=O)[C@H](Cc1ccccc1)NC(=O)CNC(=O)CNC(=O)[C@@H](N)Cc1ccc(O)cc1)C(=O)N[C@@H](CCCNC(=N)N)C(=O)N1CCC[C@H]1C(=O)N[C@@H](CCCCN)C(=O)N[C@@H](CC(C)C)C(=O)N[C@@H](CCCCN)C(=O)N[C@@H](Cc1c[nH]c2ccccc12)C(=O)N[C@@H](CC(=O)O)C(=O)N[C@@H](CC(N)=O)C(=O)N[C@@H](CCC(N)=O)C(=O)O`, with -3.93%; and `CC(=O)Nc1nc(N(C)C)nc(N(C)C)n1`, with 26.5% (active); and `CN(C)/N=C/c1cn(-c2ccccc2)nc1-c1cccnc1`, with 6.55%.
`Cc1c(NC(=O)Nc2cccc([N+](=O)[O-])c2)c(=O)n(-c2ccccc2)n1C`: the max response was 3.26%.
Then `Cc1ccc(C(=O)NC23CC4CC(CC(C4)C2)C3)c(Cl)c1`, with 11.3%; and `O=C(/C=C/c1ccc([N+](=O)[O-])cc1)NCCSCc1ccco1`, with 9.78%.
`CCOC(=O)C1CCN(c2ncnc3c2c(-c2ccccc2)cn3-c2ccc(C)cc2)CC1`: the max response was 1.88%.
Then `O=C(c1c(F)cccc1Cl)N1CCN(c2ccccn2)CC1`, with -8.36%.
Turning to `COC(=O)c1cccc(N(C(=O)c2ccco2)C(C(=O)NC2CCCC2)c2ccco2)c1` (stereo not given), the max response is -1.82%.
Take `Cc1ccccc1NC(=S)NC(=O)Cc1ccc(Cl)cc1`: the max response was -2.71%.
Then `Cn1cc[n+](C)c1COc1ccc(C=O)cc1`, with 1.36%.
Regarding `Cc1ccc(S(=O)(=O)NC(=O)Nc2nc(-c3ccc(F)c(F)c3)cs2)cc1`, the max response is 19.2% (active).
As for `CN1/C(=C\C=C2\N=C(c3ccc(F)cc3)OC2=O)C(C)(C)c2ccccc21`, the max response was -1.91%.
Take `O=C(Nc1ccc(Br)cc1F)C1CC(=O)N(C2CCCCC2)C1` (stereo not given): the max response was -2.46%.
With `CS(=O)(=O)N1CCc2nc(-c3ccccc3)sc2C1`, the max response was 47.1% (active).
For the molecule `CC(CNC(=O)c1ccc(Br)o1)NC(=O)c1ccc(Br)o1` (stereo not given), the max response was -3.59%.
For the molecule `Cc1cccc(N2CCN(S(=O)(=O)c3ccc4[nH]c(=O)c(=O)[nH]c4c3)CC2C)c1` (stereo not given), the max response was -2.14%.
Then `Cc1ccc(OC(=O)c2c(C)nn(-c3ccccc3)c2C)cc1`, with 47.6% (active); and `Cc1cccc(NC(=O)N(Cc2cc3cc(C)cc(C)c3[nH]c2=O)CC2COCCO2)c1` (stereo not given), with -3.44%; and `COc1ccc(NS(=O)(=O)c2cc(NC(=O)/C=C/c3cc(OC)c(OC)c(OC)c3)ccc2N2CCCCC2)cc1`, with -2.53%.
Turning to `COc1ccccc1CN1CC(C(=O)NCCc2cn[nH]c2)CCC1=O` (stereo not given), the max response is 12.3% (active).
The same measure for `COCCNc1ncnc2c1nc1n2CCCC1`: -3.81%; for `CCCc1cc(=O)oc2c(C)c(OCC(=O)NCc3ccccn3)ccc12`: -0.405%.
The same measure for `Cc1c(NC(=O)CCCOc2ccccc2)cccc1[N+](=O)[O-]`: 6.53%.
